Measured values: PubChem BioAssay (Tox21)
Inconclusive results are not listed. Active and inactive are the calls of the source. Unless noted, calls follow the shape of the dose curve; as a rule, active = well fitted curve in the direction sought with a large enough effect in the repeat runs; inconclusive = weak or mixed curves; inactive = no such curve, though single readings can be large; an effect the other way counts as inactive or inconclusive.

Columns and labels:
[1] = qHTS assay to identify small molecule antagonists of the thyroid receptor (TR) signaling pathway - cell viability counter screen (AID 743064); also: nearly all actives have a fitted effect of over 50% in size; also: potency is read from the fitted curve at half-maximal effect
Method in brief: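 In-well cytotoxicity read by CellTiter-Fluor (30 min, 37 C) following 23.5 h exposure of GH3 cells bearing a TRE-luciferase sensor. Compounds were added alongside 1 nM (final) T3 to drive TR transactivation.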

[2] = qHTS assay to identify small molecule antagonists of the thyroid receptor (TR) signaling pathway (AID 743065); also: nearly all actives have a fitted effect of over 55% in size; also: potency is read from the fitted curve at half-maximal effect
Method in brief: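 GH3.TRE-Luc rat pituitary cells (two TREs driving luciferase) were dosed with compound, then stimulated with 1 nM T3 (final) for 23.5 h at 37 C. ONE-Glo luminescence was the read-out, with CellTiter-Fluor fluorescence as the cytotoxicity counter-screen.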

[3] = test system: thyroid hormone receptor (rat, GH3 cells); test: qHTS assay to identify small molecule agonists of the thyroid receptor (TR) signaling pathway (AID 743066; calls by dose curve)
[4] = molecular target: Estrogen receptor (Homo sapiens) (UniProt P03372); test: qHTS assay to identify small molecule antagonists of the estrogen receptor alpha (ER-alpha) signaling pathway (AID 743069; active = well fitted curve in the direction sought with a large enough effect in the signal ratio in the repeat runs, not every such curve was filed as active; the % refers to the signal ratio)
Method in brief: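 Beta-lactamase FRET fluorescence is read after 2 hr at room temperature with LiveBLAzer B/G substrate. Before that, ER-alpha-bla HEK293 cells sit 4 hr after plating, then receive compound plus 17beta-estradiol and incubate 18 hr at 37C.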

[5] = qHTS assay to identify small molecule antagonists of the estrogen receptor alpha (ER-alpha) signaling pathway - cell viability counter screen (AID 743074; calls by dose curve;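 also: HEK293 cells carrying ER-alpha-UAS-bla reporter stimulated with 17beta-estradiol; nearly all actives have a fitted effect of over 45% in size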)
[6] = molecular target: Estrogen receptor (Homo sapiens) (UniProt P03372); test: qHTS assay to identify small molecule agonists of the estrogen receptor alpha (ER-alpha) signaling pathway (AID 743075; calls by dose curve;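 also: HEK293 GripTite cells with ER-alpha and UAS-driven beta-lactamase reporter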)
[7] = molecular target: Estrogen receptor (Homo sapiens) (UniProt P03372); test: qHTS assay to identify small molecule agonists of the estrogen receptor alpha (ER-alpha) signaling pathway using the BG1 cell line (AID 743079); also: nearly all actives have a fitted effect of over 20% in size
[8] = qHTS assay to identify small molecule antagonists of the estrogen receptor alpha (ER-alpha) signaling pathway using the BG1 cell line (AID 743080; calls by dose curve;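 also: BG1 cells stimulated with 17beta-estradiol alongside compound; series mostly up to about 70 µM; nearly all actives have a fitted effect of over 25% in size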)
Method in brief: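 Endogenous full-length ER-alpha in BG1-Luc-4E2 cells drives a stably integrated 4×ERE luciferase gene; compounds were tested against 17beta-estradiol over 21.5 h, with luminescence and multiplexed viability fluorescence recorded.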

[9] = qHTS assay to identify small molecule antagonists of the estrogen receptor alpha (ER-alpha) signaling pathway using the BG1 cell line - cell viability counter screen (AID 743081);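 also: compound given together with 17beta-estradiol as the ER stimulus; series mostly up to about 70 µM; nearly all actives have a fitted effect of over 45% in size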
Aromatase (Homo sapiens) = Aromatase (Homo sapiens) (UniProt P11511); test: qHTS assay to identify aromatase inhibitors (AID 743083); also: nearly all actives have a fitted effect of over 55% in size; also: potency is read from the fitted curve at half-maximal effect

Measured: Potency

Sequence of Aromatase (Homo sapiens) (P11511 whole entry, looked up): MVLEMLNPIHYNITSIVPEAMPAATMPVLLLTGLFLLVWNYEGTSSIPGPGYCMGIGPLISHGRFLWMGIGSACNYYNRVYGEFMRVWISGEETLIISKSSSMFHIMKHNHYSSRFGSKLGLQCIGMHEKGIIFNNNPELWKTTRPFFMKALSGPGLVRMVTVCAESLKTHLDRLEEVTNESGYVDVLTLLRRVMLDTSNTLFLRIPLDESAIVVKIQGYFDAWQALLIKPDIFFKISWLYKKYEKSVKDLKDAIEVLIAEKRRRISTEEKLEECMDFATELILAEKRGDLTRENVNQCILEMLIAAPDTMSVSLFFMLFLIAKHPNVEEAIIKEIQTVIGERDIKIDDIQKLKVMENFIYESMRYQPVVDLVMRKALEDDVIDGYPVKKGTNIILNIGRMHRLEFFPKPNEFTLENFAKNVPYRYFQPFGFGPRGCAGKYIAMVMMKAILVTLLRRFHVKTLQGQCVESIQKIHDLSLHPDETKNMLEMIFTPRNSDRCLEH
Sequence of Estrogen receptor (Homo sapiens) (P03372 whole entry, looked up): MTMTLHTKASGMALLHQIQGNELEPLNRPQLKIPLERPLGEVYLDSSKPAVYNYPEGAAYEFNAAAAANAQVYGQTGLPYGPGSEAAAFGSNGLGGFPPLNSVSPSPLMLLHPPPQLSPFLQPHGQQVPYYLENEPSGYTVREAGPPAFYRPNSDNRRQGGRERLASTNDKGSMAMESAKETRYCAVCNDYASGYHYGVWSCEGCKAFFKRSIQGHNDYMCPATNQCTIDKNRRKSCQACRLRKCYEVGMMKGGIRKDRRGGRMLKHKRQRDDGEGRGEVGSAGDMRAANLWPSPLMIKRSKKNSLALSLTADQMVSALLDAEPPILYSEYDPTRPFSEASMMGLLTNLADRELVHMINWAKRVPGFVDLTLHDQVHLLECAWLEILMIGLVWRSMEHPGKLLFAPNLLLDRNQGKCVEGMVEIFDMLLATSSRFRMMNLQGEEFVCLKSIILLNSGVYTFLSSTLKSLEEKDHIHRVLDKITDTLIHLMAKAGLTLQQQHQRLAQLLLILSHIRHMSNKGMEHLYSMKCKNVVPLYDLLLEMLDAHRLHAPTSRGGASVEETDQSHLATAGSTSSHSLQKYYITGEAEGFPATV

C=C(C)C(=O)OC(C)C
inactive: all assays above

CCOc1cc(OCC)c(C(=O)CCC(=O)O)cc1OCC
not listed: [4]
inactive: all other assays above

CC/C(=C\C(=N/O)C(N)=O)C(C)[N+](=O)[O-] (centres undefined)
not listed: [4]
inactive: all other assays above

NC1CCN(c2nc3c(cc2F)c(=O)c(C(=O)O)cn3-c2ccc(F)cc2F)C1 (centres undefined)
active: [2] 23.7 µM
not listed: [4] | [9]
inactive: all other assays above

CCOC(=O)C1=NN(c2ccccc2)C(=O)C1
not listed: [4]
inactive: all other assays above

CCCCCCCCN(C)C
inactive: all assays above

C1CCC2OC2C1 (centres undefined)
not listed: [7]
inactive: all other assays above

O=C(NN1CCCC1)NS(=O)(=O)c1ccc(Cl)cc1
not listed: [9]
inactive: all other assays above

CC(=O)/C=C/C1C(C)=CCCC1(C)C (centres undefined)
not listed: [7]
inactive: all other assays above

Cc1cccc(C(C)(C)C)c1O
not listed: [4]
inactive: all other assays above

OC(CCN1CCCCC1)(c1ccccc1)C1CCCCC1 (centres undefined)
not listed: [8]
inactive: all other assays above

CCN(CC)CCc1nc(-c2ccccc2)no1
not listed: [8]
inactive: all other assays above

O=c1c2ccccc2nnn1CCl
inactive: all assays above

NC(N)=N/N=C/c1c(Cl)cccc1Cl
active: [1] 23.7 µM | [2] 23.7 µM
not listed: [4] | [9]
inactive: all other assays above

c1ccc(CNCc2ccccc2)cc1
inactive: all assays above

Cc1ccc(O)c([C@H](CCN(C(C)C)C(C)C)c2ccccc2)c1
active: [1] 11.9 µM | [2] 26.6 µM
inactive: [3] | [5] | [9] | Aromatase (Homo sapiens)

Cn1c(NCCN(CCO)CCCc2ccc([N+](=O)[O-])cc2)cc(=O)n(C)c1=O
inactive: [1] | [2] | [3] | [5] | [9] | Aromatase (Homo sapiens)

CC(C)=CCCC(C)CC=O (centres undefined)
inactive: [1] | [2] | [3] | [5] | [9]

CCCCCCCCCCCCCCCC(=O)OC/C=C(C)/C=C/C=C(C)/C=C/C1=C(C)CCCC1(C)C
inactive: [1] | [2] | [3] | [5] | [9] | Aromatase (Homo sapiens)

Oc1ccc(C(O)CNCCCCCCNCC(O)c2ccc(O)c(O)c2)cc1O (centres undefined)
inactive: [3] | [5] | [8] | Aromatase (Homo sapiens)
active: [1] 15 µM | [2] 29.8 µM

N#Cc1c(F)cccc1F
inactive: [1] | [2] | [3] | [5] | [9] | Aromatase (Homo sapiens)

Cc1ccc(C)o1
inactive: [1] | [2] | [3] | [5] | [9] | Aromatase (Homo sapiens)

C=CC(=O)OCCOC(=O)CCC(=O)O
inactive: [1] | [2] | [3] | [5] | [9]

CC(C)c1cccc(C(C)C)c1NC(=O)NS(=O)(=O)c1cc(C(C)(C)O)co1
inactive: [1] | [2] | [3] | [5] | [9]

COC(=O)CSc1cc(N=c2sc(=O)n3n2CCCC3)c(F)cc1Cl
inactive: [1] | [2] | [3] | [5] | [9] | Aromatase (Homo sapiens)

CCCCCCCCCCCCC(=O)O
not listed: [4] | [7]
inactive: all other assays above

CC[C@]12CCCN3CCc4c(n(c5ccccc45)C(=O)C1)[C@@H]32
active: [1] 8.04 µM | [2] 7.17 µM | Aromatase (Homo sapiens) 11.4 µM
inactive: [3] | [5] | [9]

CNS(=O)(=O)Cc1ccc2[nH]cc(CCN(C)C)c2c1
inactive: [1] | [2] | [3] | [5] | [9] | Aromatase (Homo sapiens)
